High-throughput results: PubChem, National Center for Advancing Translational Sciences (NCATS)
Pf growth 96h = Primary qHTS for delayed death inhibitors of the malarial parasite plastid, 96 hour incubation; Potency, µM (top dose mostly 28.7 µM), for the others: top-dose activity change, negative = inhibition, actives largely listed as inhibitors; 6.9% of 320,000 active; P. falciparum luciferase reporter growth, 96 h; AID 504834, 2011; also: % is scaled to controls: 0 for no effect and ±100 for the full control effect
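Compounds incubated with erythrocytes infected by luciferase-expressing P. falciparum (2% hematocrit, 0.05% parasitemia final) for 96 hours, 37 C in 5% CO2. Growth inhibition scored as decreased luciferase luminescence.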
NS1 inh = qHTS Assay for Inhibitors of Influenza NS1 Protein Function; Potency, µM (titrated, usually from 46.1 µM), without a hit: top-dose activity, positive = more growth; 0.4% of 270,000 active; calls by dose curve; also: actives are rising curves; nearly all actives have a fitted effect of over 50% in size
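OD600 was taken as the measure of yeast growth restored by compound in an NS1-expressing S. cerevisiae strain. Cells had been washed out of glucose medium and diluted 1:100 into galactose -URA medium, pH 6.0.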
Sm TGR inh = qHTS Assay for the Inhibitors of Schistosoma Mansoni Peroxiredoxins; Schistosoma mansoni thioredoxin glutathione reductase (TGR), Q962Y6; Potency, µM (top dose mostly 114 µM), for the others: at the top dose activity change, negative = inhibition, actives largely listed as inhibitors; AID 485364, 2010; 3% of 360,000 active; purified TGR, DTNB reduction, TNB absorbance 405 nm; also: % is scaled to controls: 0 for no effect and ±100 for the full control effect; nearly all actives have a fitted effect of over 60% in size
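Kinetic colorimetric format: TGR-catalysed, NADPH-driven DTNB reduction monitored via TNB absorbance. Enzyme dispensed at 20 nM; compound exposure 15 min at room temperature before reaction start.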
Pf growth 48h = Primary qHTS for delayed death inhibitors of the malarial parasite plastid, 48 hour incubation. P. falciparum luciferase growth in erythrocytes, 48 h. Potency, µM (doses to about 28.7 µM), for the others: at the top dose activity change, negative = inhibition, most hits filed as inhibitors. 5.9% of 310,000 active; also: % is scaled to controls: 0 for no effect and ±100 for the full control effect
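Growth was read as firefly luciferase luminescence after a 48 h, 37 C, 5% CO2 exposure of compounds to reporter-bearing P. falciparum cultures (0.1% parasitemia, 2% hematocrit final) in Albumax-supplemented RPMI 1640.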
AMA1-RON2 inh = qHTS for Inhibitors of AMA1-RON; Towards Development of Antimalarial Drug Lead: Primary Screen; Potency, µM (top dose mostly 58.2 µM), inactives show at the highest dose activity change, negative = inhibition, hits mostly inhibitors; 0.2% of 360,000 active; Plasmodium falciparum AMA1 (3D7) - RON2 peptide interaction; AID 720542, 2013; AlphaScreen AMA1-biotinylated RON2 peptide binding;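 also: 0% = vehicle wells and -100% = peptide control; nearly all actives have a fitted effect of over 45% in size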
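AMA1 (3D7) with his tag at 25 nM final met compounds first, then biotinylated RON2 peptide at 25 nM; detection used donor plus acceptor beads, 10 µg/mL apiece, read by AlphaScreen after 30 min at room temperature.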
The depositor's hits bear a star; [ ] = dose if it differs, or a comment. In the library only some 11% were active in any assay of this set; here they are far more common. Unless noted, calls follow the shape of the dose curve; as a rule, active = well fitted curve in the direction sought with a large enough effect; inconclusive = small, poorly fitted or top-dose-only effect, or another doubt; inactive = no such curve, though single readings can be large; an effect the other way counts as inactive or inconclusive. Potency is read from the fitted curve at half-maximal effect.

Results for CCCCCCCN1C2=NCCCN2c2ccccc21 ?
Pf growth 96h: -4%; NS1 inh: -13%; Sm TGR inh: 1%[57.1 µM]; Pf growth 48h: 2.9µM*; AMA1-RON2 inh: -5%

Results for CN(C)CCNCCCOc1ccccc1-c1ccccc1 ?
Pf growth 96h: 47%; NS1 inh: -3%; Pf growth 48h: 2.6µM*

What do the screens show for `O=C1CC(N2CCN(c3ccccc3)CC2)C(=O)N1Cc1ccc(Cl)cc1` (stereo not given)?
Pf growth 96h: -22%; Sm TGR inh: -22%; Pf growth 48h: -13%; AMA1-RON2 inh: 4%

What do the screens show for `CN(C)N1C(=O)CC(N2CCCCC2)C1=O` (stereo not given)?
Pf growth 96h: 24%; Sm TGR inh: inconclusive; Pf growth 48h: 8%; AMA1-RON2 inh: -6%

How did COc1cc(/C=N/NC(=O)c2cc(C34CC5CC(CC(C5)C3)C4)[nH]n2)ccc1O do in these assays?
Pf growth 96h: 12µM*; NS1 inh: -4%; Sm TGR inh: 10%; Pf growth 48h: inconclusive; AMA1-RON2 inh: 9%

What do the screens show for `CC(=O)c1ccc(OC(=O)COc2ccccc2Cl)cc1`?
Pf growth 96h: 19%; NS1 inh: 0%; Sm TGR inh: 40µM*; Pf growth 48h: 233%; AMA1-RON2 inh: 0%

What do the screens show for `CCN1CCN(Cc2ccc(NC(=O)c3ccc(C)c(NC(=O)c4nccn4C)c3)cc2C(F)(F)F)CC1`?
Pf growth 96h: -25%; NS1 inh: -2%; Sm TGR inh: 10%; Pf growth 48h: inconclusive; AMA1-RON2 inh: 45%

How did COc1ccccc1CNC(=O)c1ccc(CNc2c(N3CCCC3)c(=O)c2=O)cc1 do in these assays?
Pf growth 96h: 4.7µM*; NS1 inh: -35%; Sm TGR inh: -8%; Pf growth 48h: inconclusive; AMA1-RON2 inh: 9%

Results for COc1ccccc1S(=O)(=O)Cc1ccc(C(=O)NCc2ccccc2)o1 ?
Pf growth 96h: inconclusive; NS1 inh: 1%; Sm TGR inh: -14%; Pf growth 48h: 0%; AMA1-RON2 inh: -4%

How did Cc1ccc(S(=O)(=O)N2CCN(S(=O)(=O)c3ccccc3)C2)cc1 do in these assays?
Pf growth 96h: -10%; NS1 inh: -5%; Sm TGR inh: -11%; AMA1-RON2 inh: 13%

Results for CN(C)CCNC(=O)c1ccc2c(c1)N(Cc1ccccc1)C(=O)c1ccccc1S2(=O)=O ?
Sm TGR inh: -16%

How did CCN(CC)C(=O)Cn1cnc2c1c(=O)n(C)c(=O)n2C do in these assays?
NS1 inh: 6%; Sm TGR inh: 8%; Pf growth 48h: 9%; AMA1-RON2 inh: -8%

How did COc1ccccc1N(CC(=O)N(c1ccccc1)C(C)C)S(=O)(=O)c1cccs1 do in these assays?
Pf growth 96h: 9.3µM*; Sm TGR inh: 11%; Pf growth 48h: -11%; AMA1-RON2 inh: 21%

How did O=C(COc1ccccc1)N/N=C/c1sc(=O)n(Cc2cccc(C(=O)O)c2)c1Cl do in these assays?
Pf growth 96h: inconclusive; NS1 inh: 16%; Sm TGR inh: 35µM*; Pf growth 48h: inconclusive; AMA1-RON2 inh: 0%

Results for Cc1cccc(-n2c(SCC(=O)c3c(N)n(C4CC4)c(=O)[nH]c3=O)nnc2N2CCOCC2)c1 ?
Pf growth 96h: 5.2µM*; Sm TGR inh: -15%; Pf growth 48h: inconclusive; AMA1-RON2 inh: -4%

What do the screens show for `O=C(Nc1ccccc1)/C(=C/c1ccccc1)c1ccccc1`?
Pf growth 96h: 4.1µM*; NS1 inh: 17%; Sm TGR inh: 0%; Pf growth 48h: 15µM*; AMA1-RON2 inh: 32%

Results for Cc1noc(/C=C/N(C)C)c1S(=O)(=O)N1CCC(C(=O)NC(C)(C)C)CC1 ?
Pf growth 96h: inconclusive; NS1 inh: 26%; Sm TGR inh: 3%; Pf growth 48h: -16%; AMA1-RON2 inh: -3%
